The list is not random: actives were taken first. Their share in the collection is about 1.8%.
CIT2-GFP yeast: yeast TOR pathway CIT2-GFP modulation | 320,000 compounds, 0.065% hits | S. cerevisiae CIT2-GFP strain, flow cytometry, 3 h; 100 means same as DMSO wells | GFP response vs DMSO, % at 10 µM;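 active means GFP response relative to DMSO above a set limit, near the screen mean plus 3 SD, cut at about 150% in these data; inconclusive means Fewer than 70 cells measured for a yeast strain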;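 further: ratio of well median GFP fluorescence to mean of DMSO wells on the plate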
LAP4 TOR yeast: yeast TOR pathway LAP4-GFP modulation. 320,000 compounds, 0.34% hits. GFP response vs DMSO, % at 10 µM. AID 2023. S. cerevisiae LAP4-GFP multiplex, flow cytometry GFP, 3 h; median GFP as percent of DMSO wells;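 active means GFP response vs DMSO above a set limit, about the screen mean plus 3 SD, cut at about 150% in these data; inconclusive means under 70 cell events counted for the yeast strain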
Myeloid diff 2: promotes myeloid progenitor differentiation; ER-HoxA9 myeloid progenitors, lysozyme-GFP differentiation, flow cytometry; calls only at 10 µM; 360,000 compounds, 1% hits; AID 624256;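 active means normalized GFP-positive differentiation at or above the plate's own cutoff, the solvent-only control mean plus 3 SD; inconclusive means no clear call, values can overlap the other calls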;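 further: cells exposed to compound for four days before flow analysis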
AGP1-GFP MLPCN: alters AGP1-GFP fluorescence in TOR pathway yeast screen; S. cerevisiae AGP1-GFP multiplex flow cytometry, 3 h; GFP as percent of DMSO wells; GFP response vs DMSO, % at 10 µM; 320,000 compounds, 0.02% hits;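 active means GFP response relative to DMSO above a set limit, near screen average plus 3 SD, cut at about 150% in these data; inconclusive means fewer than 70 cells counted for the yeast strain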;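 further: median GFP channel fluorescence of the gated AGP1 strain per well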
MEP2 TOR yeast: alters MEP2-GFP fluorescence in TOR pathway yeast screen | S. cerevisiae MEP2-GFP strain, flow cytometry GFP, 3 h; 100% = DMSO control level | GFP response vs DMSO, % at 10 µM | 330,000 compounds, 0.51% hits;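 active means GFP response versus DMSO above a set limit, roughly screen mean plus 3 SD, cut at about 180% in these data; inconclusive means fewer than 70 cells counted for a yeast strain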;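 further: median GFP fluorescence of the barcode-gated MEP2-GFP cells per well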
RPL19A-GFP yeast: alters RPL19A-GFP fluorescence in TOR pathway yeast screen | AID 2025 | percent response vs DMSO, % at 10 µM | S. cerevisiae RPL19A-GFP strain, flow cytometry, 3 h; active compounds read low | 330,000 compounds, 0.3% hits;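 active means percent response vs DMSO below 50%; inconclusive means fewer than 70 events counted for the yeast strain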;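 further: median channel GFP fluorescence of the barcoded RPL19A-GFP strain; lower means less RPL19A-GFP as with rapamycin TOR inhibition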
Myeloid diff CP1: myeloid differentiation induction; calls only; ER-HoxA9 myeloid progenitors, GFP/Mac1 double-positive flow; shares compounds with Myeloid diff 2; AID 651706; 2,300 compounds, 2% hits;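 active means share of green or green-and-red cells above 9 and 9% in run 1 or 4 and 3% in run 2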
GFP autofluor: counter-screen for myeloid differentiation promoters: compound fluorescence. shares compounds with Myeloid diff 2. 2,300 compounds, 7.4% hits. ER-HoxA9 myeloid progenitors, no estrogen, GFP autofluorescence flow cytometry; vehicle wells 0%, positive control 100%. fluorescence response, % (test concentration not listed);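 active means over 5% cells positive for green fluorescent reporter, or over 2% positive for both it and APC stain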
A number is an active result; . = inactive; ? = inconclusive; / = not tested or not shown; + = active, no number.

SMILES	CIT2-GFP yeast	LAP4 TOR yeast	Myeloid diff 2	AGP1-GFP MLPCN	MEP2 TOR yeast	RPL19A-GFP yeast	Myeloid diff CP1	GFP autofluor
COc1ccc(NC(=S)NC(NC(=O)C(C)C)C(Cl)(Cl)Cl)c([N+](=O)[O-])c1 (stereo unspecified)	.	.	+	.	.	.	.	.
CC(C)CN(C(=O)COC(=O)CNC(=O)c1ccccc1)c1c(N)n(Cc2ccccc2)c(=O)[nH]c1=O	.	.	.	.	.	.	/	/
CCC(C(=O)OCC(=O)N1C(C)CCCC1C)c1ccccc1 (stereo unspecified)	.	.	.	.	.	.	.	.
CCc1ccc(CN2CCCC(CNS(=O)(=O)c3ccc(OC)cc3)C2)cc1 (stereo unspecified)	.	.	.	.	.	.	/	/
COc1cc(/C=C2\SC(=S)N(NC(=O)c3ccc(O)c(OC)c3)C2=O)ccc1O	.	.	.	.	.	.	.	28
CCCCN1CCCCC1C(=O)Nc1c(C)cc(C)cc1C (stereo unspecified)	.	.	.	.	.	.	/	/
COc1ccc(NC(=O)c2sccc2SCc2cccc(C(F)(F)F)c2)cc1	.	.	.	.	.	.	.	.
O=c1c2ccccc2n(Cc2ccc(Cl)cc2)c(=O)n1Cc1ccco1	.	.	.	.	.	.	/	/
Cc1cc2oc(C(=O)Nc3c(C)n(C)n(-c4ccccc4)c3=O)c(C)c2cc1C	.	.	.	.	.	.	.	.
COCCCNC(=S)N(Cc1ccccc1)Cc1nc2ccccc2c(=O)[nH]1	.	.	.	.	.	.	/	/
COCCn1nnnc1CN1CCN2CCCC2C1 (stereo unspecified)	.	.	+	.	.	.	.	.
Cc1c(NC(=O)C2CCCN2S(=O)(=O)c2cccc3nsnc23)cccc1C(=O)O (stereo unspecified)	.	.	+	.	.	.	.	.
Cc1cc(Nc2cccc([N+](=O)[O-])c2)c2cccc(C)c2n1	.	.	.	.	.	.	/	/
CCc1nnc(NC(=O)[C@@H](NC(=O)c2cccc(S(=O)(=O)N3CCOCC3)c2)C(C)C)s1	.	.	.	.	.	.	/	/
Cc1cccc(C(=O)N[C@H](C(=O)Nc2cccc(S(=O)(=O)N3CCCC3)c2)C(C)C)c1	.	.	.	.	.	.	.	.
O=C1CCC/C(=N/NC(=O)c2ccc(NS(=O)(=O)c3cccs3)cc2)C1	.	.	.	.	.	.	.	.
CC#CCN1c2ccccc2[C@]23C[C@@H](C(=O)OC)N(C(=O)NC4CCCCC4)C2=NC(C(=O)OC)=C(C(=O)OC)[C@H]13	.	.	.	.	.	.	.	.
Cc1cc(C)n(CCCN2CCC(C(=O)Nc3cccc(-c4cccc(F)c4)c3)CC2)n1	.	.	.	.	.	.	/	/
CCC(CO)n1c(SCc2cc(=O)oc3cc(C)ccc23)nc2ccccc2c1=O (stereo unspecified)	.	.	.	.	.	.	+	.
CCOc1ccc(N2C(=O)Nc3ccccc3C2(O)C(=O)N2CCN(c3ccccn3)CC2)cc1 (stereo unspecified)	.	.	.	.	.	.	/	/
O=C(NC1CCCCCC1)c1[nH]c(C(F)(F)F)nc1-c1ccccc1	/	/	.	/	/	/	/	/
O=C(NC1CCCCC1)c1n[nH]c2c1CC(c1ccccc1)CC2 (stereo unspecified)	.	.	.	.	.	.	/	/
CC(C)(C)c1ccc(C(=O)N2CCN(CCNC(=O)C(=O)NCc3ccc(Cl)cc3)CC2)cc1	.	.	.	.	.	.	/	/
Cc1ccc(NC(=O)CN(C)Cc2cc(=O)n3ccsc3n2)cc1	.	.	.	.	.	.	.	.
O=C(COc1ccccc1)Nc1nc2cc3c(cc2s1)OCCO3	.	.	.	.	.	.	.	.
SMILES	CIT2-GFP yeast	LAP4 TOR yeast	Myeloid diff 2	AGP1-GFP MLPCN	MEP2 TOR yeast	RPL19A-GFP yeast	Myeloid diff CP1	GFP autofluor
CCOC(=O)C1(Cc2ccc(OC)cc2)CCN(C(=O)c2cc3ccccc3[nH]2)CC1	.	.	.	.	.	.	/	/
COc1ccc(C(C(=O)NC(C)(C)C)N(C(=O)CCC(=O)Nc2cc(C)on2)c2ccc3c(c2)OCCO3)cc1 (stereo unspecified)	.	.	.	.	.	.	/	/
Cc1ccc(C(=O)C[n+]2cccc3ccccc32)cc1	.	.	+	.	.	.	.	.
COCCNS(=O)(=O)c1ccc2c3c(cccc13)C(=O)N2C	.	.	.	.	.	.	/	/
C1CCCCCC(NCCN2CCNCC2)CCCCC1	.	.	+	.	.	.	.	.
Cc1ccc2cc3cc(C(=O)N(CC(=O)NC4CCCC4)c4cccc(C)c4C)sc3nc2c1	.	.	.	.	.	.	/	/
CC1(C)CC(=O)C=C(Nc2ccc(O)c(C(=O)O)c2)C1	.	.	.	.	.	.	/	/
CC1(C)CC(NCCN2CCN(C3=CC(=C(C#N)C#N)CC(C)(C)C3)CC2)=CC(=C(C#N)C#N)C1	.	.	.	.	.	.	/	/
COc1ccc(CCN2C(=O)CS/C2=N\NC(=O)c2ccc(C(C)(C)C)cc2)cc1OC	.	.	.	.	.	.	.	.
Cc1cc(Nc2cccc(Cl)c2)nc(NCc2ccccc2)n1	.	.	.	.	.	.	/	/
Cc1ccc2nc(SCC(=O)Nc3cccc(S(=O)(=O)NC4=NCCCCC4)c3)[nH]c2c1	.	.	.	.	.	.	.	96.1
Cn1c(SCC(=O)N(Cc2ccccc2)C(C)(C)C)nc2ccccc21	.	.	.	.	.	.	/	/
Cc1cc(=O)c(C(=O)Nc2cccc(N3CCCC3=O)c2)nn1-c1ccccc1F	.	.	.	.	.	.	/	/
COc1ccccc1OCc1nnc(SCCN2CCOCC2)o1	.	.	.	.	.	.	.	.
O=C(CCl)c1ccc2c(c1)CCN2C(=O)C1CCCCC1	.	.	.	.	.	.	/	/
CC(=O)N1c2ccc(S(=O)(=O)N(C)c3cc(C)ccc3C)cc2CC1C (stereo unspecified)	.	.	.	.	.	.	/	/
C[C@]12C=CC(=O)C=C1CC[C@H]1[C@@H]3C[C@@H](O)[C@](O)(C(=O)CO)[C@@]3(C)C[C@H](O)[C@@]12F	.	.	.	.	.	.	.	.
CCCCN1CC(C)(C)[C@H](CC(=O)Nc2ccccc2)C1=O	/	/	.	/	/	/	/	/
Cc1ccc(Cn2c(=O)n(Cc3ccco3)c(=O)c3ccccc32)cc1	.	.	.	.	.	.	.	.
CCOC(=O)C1CCN(C(=O)CN2C(=O)CSc3ccc(S(=O)(=O)N4CCOCC4)cc32)CC1	.	.	.	.	.	.	/	/
CCC(=O)c1cn(CC(=O)Nc2ccccc2Cl)c2ccccc12	.	.	+	.	.	.	.	2.1
CCOC(=O)N1CCN(C(=O)c2ccc(Cn3c(=S)[nH]c4cc(OCC)c(OCC)cc4c3=O)cc2)CC1	.	.	+	.	.	.	.	.
O=C(O)CCC(=O)Nc1ccc(Cc2ccc(NC(=O)CCC(=O)O)cc2)cc1	.	.	+	.	.	.	.	.
